Assay outcomes (PubChem)
Tb PGK inh = blocks T. brucei phosphoglycerate kinase. PGK/GAPDH coupled, Kinase-Glo luminescence, 60 min. P07378. Potency, µM (doses to about 57.5 µM), for the others: at the top dose activity change, negative = inhibition, actives largely listed as inhibitors. AID 602233. 380,000 compounds, 0.043% hits; also: potency is read from the fitted curve at half-maximal effect; % is scaled to controls: 0 for no effect and ±100 for the full control effect; nearly all actives have a fitted effect of over 60% in size
Target sequence (P07378 whole entry, looked up): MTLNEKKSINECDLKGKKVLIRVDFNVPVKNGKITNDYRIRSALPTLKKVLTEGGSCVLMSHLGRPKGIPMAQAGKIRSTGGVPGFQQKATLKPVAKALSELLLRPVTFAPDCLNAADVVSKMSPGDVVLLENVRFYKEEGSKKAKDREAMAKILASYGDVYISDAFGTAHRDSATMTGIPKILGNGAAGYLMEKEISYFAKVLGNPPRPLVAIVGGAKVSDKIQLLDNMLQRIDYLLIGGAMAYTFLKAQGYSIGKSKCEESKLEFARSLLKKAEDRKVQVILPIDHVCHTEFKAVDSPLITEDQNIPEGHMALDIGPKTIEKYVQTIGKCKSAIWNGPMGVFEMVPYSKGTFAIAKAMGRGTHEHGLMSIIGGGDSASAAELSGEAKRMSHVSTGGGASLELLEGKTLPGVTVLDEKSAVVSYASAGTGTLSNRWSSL
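Luminescent ATP detection (Kinase-Glo Plus) follows a 60-minute room-temperature incubation, with wells lacking PGK as controls. Buffer: 100 mM TEA (pH 7.6), 5 mM MgCl2, 0.01% Tween-20. Coupling enzyme GAPDH (100 nM final) supplies unstable 1,3-BPG in-well.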
Tb PFK inh-1 = blocks T. brucei phosphofructokinase. T. brucei PFK, ADP-Glo luminescence. 330,000 compounds, 0.17% hits. Potency, µM (highest dose often 57.5 µM), for the others: at the highest dose activity, negative = inhibition, actives largely listed as inhibitors. O15648. AID 485367;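 also: potency is read from the fitted curve at half-maximal effect; 0% = uninhibited 1x PFK enzyme wells and -100% = no-enzyme wells; nearly all actives have a fitted effect of over 60% in size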
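In TEA buffer at pH 8.0 with 5 mM MgCl2, enzyme (1.25 nM) converted F6P (0.5 mM) and ATP (0.1 mM) for 45 min at room temperature. ADP product was read by luciferase luminescence.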
USP2a block = inhibitors of human ubiquitin-specific protease USP2a | O75604 | USP2 core, Ub-CHOP2 coupled fluorogenic reporter, 485/531 | Potency, µM (doses to about 38.3 µM), for inactives: at the highest dose activity change, negative = inhibition, hits mostly inhibitors | 330,000 compounds, 0.01% hits | AID 463254;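 also: potency is read from the fitted curve at half-maximal effect; plate controls were DMSO wells for no effect and full inhibition by NEM control for full effect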
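Cell-free coupled assay: 10nM USP2 core preincubated 30min RT with compound in Tris-HCl pH 8.0/CaCl2/CHAPS buffer, then 25nM Ub-CHOP2 and 25nM reporter substrate; fluorescence (Ex 485/Em 531) read after 60min RT, normalized to NEM inhibition, concentration-response curves fitted.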
Pin1 inh = inhibitors of human Pin1 | AID 504891 | 390,000 compounds, 0.009% hits | Potency, µM (top dose mostly 115 µM), for the others: at the top dose activity, negative = inhibition, actives largely listed as inhibitors | Pin1 FP peptide displacement, HiFluor488, 10 min; active = well fitted inhibition curve with a large enough effect in the polarisation, with a control signal flat, not every such curve was filed as active; inconclusive = small, poorly fitted or top-dose-only effect, or effect the other way, or a change in a side signal; inactive = no such curve, though single readings can be large or run the other way; the % refers to the polarisation; also: potency is read from the fitted curve at half-maximal effect; % is scaled to controls: 0 for no effect and ±100 for the full control effect
Target sequence (Q13526 whole entry, looked up): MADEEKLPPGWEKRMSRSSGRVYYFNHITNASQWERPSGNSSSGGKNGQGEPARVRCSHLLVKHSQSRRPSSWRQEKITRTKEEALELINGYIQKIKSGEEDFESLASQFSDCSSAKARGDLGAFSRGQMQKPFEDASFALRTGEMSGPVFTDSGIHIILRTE
PI4K2A inh = blocks human PI4K2A kinase activity. Q9BTU6. purified PI4K2A, ADP-Glo luminescence, 1 h; hits give low values. activity change, negative = inhibition, % at 76.9 µM. 420,000 compounds, 0.13% hits; in the data active = activity change below about -50%; inconclusive = mostly about -30% to -49%;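 also: -100% = wells without enzyme as full effect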
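ADP-Glo luminescence measured ADP generated by PI4K2A enzyme (4 ug/mL before mixing) with 1.2 mM PI substrate (pre-mix) and 300 microM ATP (pre-mix). Tris pH7.5 buffer with MgCl2, Triton X-100; 1 h reaction at ambient temperature.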
Tb PFK KinaseGlo = orthogonal confirmation of T. brucei phosphofructokinase inhibitors. shares compounds with Tb PFK inh-1. Tb PFK enzyme, ATP depletion, Kinase-Glo Plus luminescence. Potency, µM (series often up to 57.5 µM), for the others: at the top dose inhibition. 1,100 compounds, 47% hits; calls by dose curve; also: potency is read from the fitted curve at half-maximal effect; nearly all actives have a fitted effect of over 60% in size
Tb PFK inh-2 = T. brucei PFK enzyme inhibition, hit validation | shares compounds with Tb PFK inh-1 | purified T. brucei PFK, ADP-Glo luminescence, 45 min | Potency, µM (doses to about 57.5 µM), for inactives: top-dose activity change, negative = inhibition, hits mostly inhibitors | 1,100 compounds, 41% hits | AID 504637;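 also: potency is read from the fitted curve at half-maximal effect; plate controls were full PFK enzyme control for no effect and no enzyme control for full effect; nearly all actives have a fitted effect of over 60% in size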
Starred values were filed as active, the others as inactive; i = inactive; ? = inconclusive; nt = not tested or not shown. Compounds with a hit are over-represented: about 0.28% of the library has one in this group of screens. Unless noted, calls follow the shape of the dose curve; as a rule, active = well fitted curve in the direction sought with a large enough effect; inconclusive = small, poorly fitted or top-dose-only effect, or another doubt; inactive = no such curve, though single readings can be large; an effect the other way counts as inactive or inconclusive.

SMILES | Tb PGK inh | Tb PFK inh-1 | USP2a block | Pin1 inh | PI4K2A inh | Tb PFK KinaseGlo | Tb PFK inh-2
CCOc1cc(C(=O)OCc2ccc([N+](=O)[O-])cc2)ccc1OCC(=O)N1CCOCC1 | i | ? | 1% | -2% | -5 | 15µM* | 27µM*
CCOC(=O)C(=O)CCc1ccccc1 | nt | nt | nt | nt | -2 | nt | nt
O=S(=O)(c1ccccc1)N1CCN(c2nc(C3CC3)nc3ccccc23)CC1 | nt | nt | nt | -17% | nt | nt | nt
C[C@@H](O)[C@H]1C(=O)N2C(C(=O)O)=C([C@H]3CCCO3)S[C@H]12 | nt | nt | nt | nt | 3 | nt | nt
O=C(Cc1ccc(Cl)c(Cl)c1)Nc1cccnc1 | i | 15µM* | 0% | -9% | -4 | 3.8µM* | 12µM*
Cc1cccc(C(=O)OCC(=O)N2CC(C)OC(C)C2)c1C (stereo unspecified) | 2% | 0% | 3% | 2% | 3 | nt | nt
O=C(COc1ccc2ccccc2c1)NNC(=O)c1cccs1 | i | ? | 1% | 1% | 1 | -31% | ?
O=C1c2ccccc2C(=O)N1c1cccc(=O)[nH]1 | nt | nt | nt | 1% | nt | nt | nt
O=C1NC(Cc2ccccc2)C(=O)N1Cc1ccccc1 (stereo unspecified) | -1% | nt | nt | -1% | 1 | nt | nt
CC(=O)N1c2ccc(S(=O)(=O)Nc3ccc(C)c(C)c3)cc2CC1C (stereo unspecified) | nt | nt | nt | 9% | nt | nt | nt
COc1ccc(C2Nc3ccccc3C(=O)N2Cc2cccc3ccccc23)cc1COc1ccc(NC(C)=O)cc1 (stereo unspecified) | nt | nt | nt | 32% | nt | nt | nt
O=c1[nH]c2ccsc2c(=O)n1-c1ccc(F)cc1 | 0% | ? | 4% | -16% | -4 | nt | nt
Cc1ccc(NC(=O)c2cccs2)cc1 | nt | 3% | 2% | -2% | -2 | nt | nt
Cc1ccc(/C=c2\sc3nc(-c4ccco4)nn3c2=O)o1 | ? | 21µM* | 4% | ? | 1 | ? | ?
NN1C(=O)/C(=C2/Sc3ccccc3N2CCCS(=O)(=O)O)SC1=S | ? | 30µM* | 5% | 2% | -25 | 19µM* | ?
O=S(=O)(c1c(F)cccc1F)N1CCN(S(=O)(=O)c2c(F)cccc2F)CC1 | nt | nt | nt | 5% | nt | nt | nt
OC[C@H]1O[C@H](O[C@]2(CCl)O[C@H](CCl)[C@@H](O)[C@@H]2O)[C@H](O)[C@@H](O)[C@H]1Cl | nt | nt | nt | nt | 3 | nt | nt
Cc1ccc(C)c(OCC(=O)Nc2ccc(N3CCOCC3)cc2)c1 | -10% | 8% | -1% | -1% | 2 | nt | nt
COc1cc(C2Nc3ccccc3C(=O)N2Cc2ccccc2)ccc1OCc1ccc(NC(C)=O)cc1 (stereo unspecified) | nt | nt | nt | -4% | nt | nt | nt
COc1ccc(-c2csc(NS(=O)(=O)c3ccc([N+](=O)[O-])cc3)n2)cc1 | -10% | ? | -9% | ? | -2 | -33% | ?
O=C(COC(=O)c1ccccc1OC(F)F)Nc1ccc2[nH]c(=O)[nH]c2c1 | -5% | ? | -3% | 11% | -3 | ? | ?
CCOc1cc(C(=O)OCc2cccc(OC)c2OC)ccc1OCC(=O)N1CCOCC1 | -11% | -30% | -8% | -8% | -3 | nt | nt
COc1cc(/C=C(\C#N)c2nc3ccccc3s2)cc([N+](=O)[O-])c1O | ? | ? | 2% | ? | -1 | -27% | ?
CCNc1nc(NCC)n2c(SCC(=O)Nc3ccc(NC(C)=O)cc3)nnc2n1 | -25% | ? | -5% | 1% | -2 | nt | nt
O=S(=O)(Nc1ccccc1F)c1cccc(NC(=S)NCCN2CCOCC2)c1 | i | 7.6µM* | -1% | -9% | -11 | 2.4µM* | 3.8µM*
Fc1ccc(C(c2ccc(F)cc2)N2CCNCC2)cc1 | nt | nt | nt | nt | 2 | nt | nt
O=C(Cn1ccc2ccccc2c1=O)NCCC(=O)N1CCN(c2cccc(Cl)c2)CC1 | -3% | 24µM* | -1% | -2% | 4 | ? | ?
